{"source": "PubChem BioAssay (EPA / NIEHS)", "note": "Inconclusive results are not listed. Active and inactive are the calls of the source. The calls were made as follows, unless noted: active = hit-call score of the fitted dose curve at least 0.9, where 1 is the maximum; inconclusive = response in the unintended direction; inactive = score below 0.9."}
{"biological_target": "Cellular tumor antigen p53 (Homo sapiens) (UniProt P04637)", "sequence (P04637 whole entry, looked up)": "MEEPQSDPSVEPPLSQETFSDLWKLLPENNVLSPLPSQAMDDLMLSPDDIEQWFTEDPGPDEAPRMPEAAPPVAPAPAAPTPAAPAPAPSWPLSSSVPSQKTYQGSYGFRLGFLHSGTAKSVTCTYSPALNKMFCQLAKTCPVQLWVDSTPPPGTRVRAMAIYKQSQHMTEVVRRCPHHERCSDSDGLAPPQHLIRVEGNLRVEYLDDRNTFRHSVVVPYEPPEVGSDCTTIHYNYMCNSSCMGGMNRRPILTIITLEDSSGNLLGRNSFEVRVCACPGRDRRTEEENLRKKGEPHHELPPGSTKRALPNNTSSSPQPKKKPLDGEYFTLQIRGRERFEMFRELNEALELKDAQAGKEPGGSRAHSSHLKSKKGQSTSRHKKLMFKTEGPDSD", "experiment": "ATG_p53_CIS: Attagene CIS-FACTORIAL HepG2 Assay for human p53 Transcription Factor (AID 2282994; active = hit-call score of the fitted dose curve at least 0.9, where 1 is the maximum; inactive = score below 0.9)", "settings": "HepG2 p53 cis-element reporter, Attagene mRNA; actives raise or lower the signal", "how_it_was_run": "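Transiently transfected HepG2 (multiple cis reporter transcription units); exposure 24 h; reporter RNA via RT-PCR, 6-FAM extension, 2 h HpaI digest at 37 C, CE detection; DMSO baseline.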"}
{"compound": "CC(=O)C=O", "outcome": "inactive"}
{"compound": "CCC(Cc1c(I)cc(I)c(N)c1I)C(=O)O", "note": "(centres undefined)", "outcome": "inactive"}
{"compound": "CCC(=O)OC(C)c1ccccc1", "note": "(centres undefined)", "outcome": "inactive"}
{"compound": "CCCCCC/C=C/CCCCCCCC(=O)O", "outcome": "inactive"}
{"compound": "c1ccc(C[P+](c2ccccc2)(c2ccccc2)c2ccccc2)cc1", "outcome": "inactive"}
{"compound": "Cc1ccc2c(c1)OCC(=O)CO2", "outcome": "inactive"}
{"compound": "CC(O)C#CC(C)O", "note": "(centres undefined)", "AC50": "167 µM (active)"}
{"compound": "CC1CCCCC1", "outcome": "inactive"}
{"compound": "O=C1c2ccccc2C(=O)c2c(Cl)cccc21", "outcome": "inactive"}
{"compound": "COC(=O)c1ccc(C=O)cc1", "outcome": "inactive"}
{"compound": "COCCC(=O)OC", "outcome": "inactive"}
{"compound": "CCOC(=O)CCC(C)=O", "outcome": "inactive"}
{"compound": "C[Si](C)O[Si](C)C", "outcome": "inactive"}
{"compound": "CO[Si](CCCOCC1CO1)(OC)OC", "note": "(centres undefined)", "outcome": "inactive"}
{"compound": "CCCCCCCCn1sc(Cl)c(Cl)c1=O", "AC50": "11.1 µM (active)"}
{"compound": "Nc1cccnc1N", "outcome": "inactive"}
{"compound": "CC(C)OC=O", "outcome": "inactive"}
{"compound": "Oc1ccc(C2(c3ccc(O)c(C4CCCCC4)c3)CCCCC2)cc1C1CCCCC1", "outcome": "inactive"}
{"compound": "CC1=CCC2C(=O)OC(=O)C2C1", "note": "(centres undefined)", "outcome": "inactive"}
{"compound": "CCCCOC(=O)C(C)O", "note": "(centres undefined)", "outcome": "inactive"}
{"compound": "CN1CN(C)CN(C)C1", "outcome": "inactive"}
{"compound": "C=C(C)CCCC", "outcome": "inactive"}
{"compound": "F[Si-2](F)(F)(F)(F)F", "outcome": "inactive"}
{"compound": "CC(=O)c1ccccc1N", "outcome": "inactive"}
{"compound": "CSc1ccc(O)cc1C", "outcome": "inactive"}
{"compound": "O=C(Cl)c1ccc(Cl)cc1Cl", "outcome": "inactive"}
{"compound": "CCCCCCCCCCCC(=O)Cl", "outcome": "inactive"}
{"compound": "CCCCCCCC/C=C\\CCCCCCCC(=O)OCC(O)CO", "note": "(centres undefined)", "outcome": "inactive"}
{"compound": "Cc1cc(=O)[nH]c(C(C)C)n1", "outcome": "inactive"}
{"compound": "CCCCCCCC/C=C\\CCCCCCCC(=O)N(C)CC(=O)O", "outcome": "inactive"}
{"compound": "CSc1ccc(Cl)cc1", "outcome": "inactive"}
{"compound": "CC(C)OC(=O)COc1ccc(Cl)cc1Cl", "outcome": "inactive"}
{"compound": "CCc1cccc(C)c1N(C(=O)C(=O)O)C(C)COC", "note": "(centres undefined)", "outcome": "inactive"}
{"compound": "CCC(C)CO", "note": "(centres undefined)", "outcome": "inactive"}
{"compound": "CC(C)Nc1ccc(NC(C)C)c2c1C(=O)c1ccccc1C2=O", "outcome": "inactive"}
{"compound": "CC(C)CC=C(C=O)c1ccccc1", "outcome": "inactive"}
{"compound": "C#CC(O)CCC", "note": "(centres undefined)", "outcome": "inactive"}
{"biological_target": "human Peroxisome Proliferator-activated Receptor alpha (PPARa), PPARA (gene 5465) (UniProt Q07869)", "sequence (Q07869 whole entry, looked up)": "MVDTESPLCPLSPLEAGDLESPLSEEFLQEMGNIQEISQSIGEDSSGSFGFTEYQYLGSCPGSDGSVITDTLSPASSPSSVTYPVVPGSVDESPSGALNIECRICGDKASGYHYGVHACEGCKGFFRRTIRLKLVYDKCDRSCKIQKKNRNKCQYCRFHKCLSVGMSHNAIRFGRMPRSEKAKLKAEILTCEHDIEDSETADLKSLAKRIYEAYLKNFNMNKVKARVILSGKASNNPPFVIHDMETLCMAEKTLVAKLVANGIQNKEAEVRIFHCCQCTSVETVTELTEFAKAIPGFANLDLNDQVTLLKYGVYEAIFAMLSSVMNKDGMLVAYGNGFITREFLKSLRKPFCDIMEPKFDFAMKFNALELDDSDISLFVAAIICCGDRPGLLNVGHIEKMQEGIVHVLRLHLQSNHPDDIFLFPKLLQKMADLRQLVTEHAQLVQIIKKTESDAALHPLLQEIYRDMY", "experiment": "ATG_PPARa_TRANS: Attagene TRANS-FACTORIAL HepG2 Assay for human Peroxisome Proliferator-activated Receptor alpha (PPARa) (AID 2283001);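 as to AC50: potency for gain of reporter signal over DMSO so agonist or activator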", "settings": "not given", "how_it_was_run": "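HepG2, transient MRTU transfection, 24 h treatment. RT-PCR → FAM labelling → capillary electrophoresis. Fit vs DMSO, positive direction.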"}
{"compound": "CC(=O)C=O", "outcome": "inactive"}
{"compound": "CCC(Cc1c(I)cc(I)c(N)c1I)C(=O)O", "note": "(centres undefined)", "AC50": "35.9 µM (active)"}
{"compound": "CCC(=O)OC(C)c1ccccc1", "note": "(centres undefined)", "outcome": "inactive"}
{"compound": "CCCCCC/C=C/CCCCCCCC(=O)O", "AC50": "37.6 µM (active)"}
{"compound": "c1ccc(C[P+](c2ccccc2)(c2ccccc2)c2ccccc2)cc1", "outcome": "inactive"}
{"compound": "Cc1ccc2c(c1)OCC(=O)CO2", "outcome": "inactive"}
{"compound": "CC(O)C#CC(C)O", "note": "(centres undefined)", "outcome": "inactive"}
{"compound": "CC1CCCCC1", "outcome": "inactive"}
{"compound": "O=C1c2ccccc2C(=O)c2c(Cl)cccc21", "outcome": "inactive"}
{"compound": "COC(=O)c1ccc(C=O)cc1", "outcome": "inactive"}
{"compound": "COCCC(=O)OC", "outcome": "inactive"}
{"compound": "CCOC(=O)CCC(C)=O", "outcome": "inactive"}
{"compound": "C[Si](C)O[Si](C)C", "outcome": "inactive"}
{"compound": "CCCCCCCCn1sc(Cl)c(Cl)c1=O", "outcome": "inactive"}
{"compound": "Nc1cccnc1N", "outcome": "inactive"}
{"compound": "CC(C)OC=O", "outcome": "inactive"}
{"compound": "Oc1ccc(C2(c3ccc(O)c(C4CCCCC4)c3)CCCCC2)cc1C1CCCCC1", "outcome": "inactive"}
{"compound": "CC1=CCC2C(=O)OC(=O)C2C1", "note": "(centres undefined)", "outcome": "inactive"}
{"compound": "CCCCOC(=O)C(C)O", "note": "(centres undefined)", "outcome": "inactive"}
{"compound": "CN1CN(C)CN(C)C1", "outcome": "inactive"}
{"compound": "C=C(C)CCCC", "outcome": "inactive"}
{"compound": "F[Si-2](F)(F)(F)(F)F", "outcome": "inactive"}
{"compound": "CC(=O)c1ccccc1N", "outcome": "inactive"}
{"compound": "CSc1ccc(O)cc1C", "outcome": "inactive"}
{"compound": "O=C(Cl)c1ccc(Cl)cc1Cl", "outcome": "inactive"}
{"compound": "CCCCCCCCCCCC(=O)Cl", "outcome": "inactive"}
{"compound": "CCCCCCCC/C=C\\CCCCCCCC(=O)OCC(O)CO", "note": "(centres undefined)", "AC50": "27.7 µM (active)"}
{"compound": "Cc1cc(=O)[nH]c(C(C)C)n1", "outcome": "inactive"}
{"compound": "CCCCCCCC/C=C\\CCCCCCCC(=O)N(C)CC(=O)O", "AC50": "2.02 µM (active)"}
{"compound": "CSc1ccc(Cl)cc1", "outcome": "inactive"}
{"compound": "CC(C)OC(=O)COc1ccc(Cl)cc1Cl", "outcome": "inactive"}
{"compound": "CCc1cccc(C)c1N(C(=O)C(=O)O)C(C)COC", "note": "(centres undefined)", "outcome": "inactive"}
{"compound": "CCC(C)CO", "note": "(centres undefined)", "outcome": "inactive"}
{"compound": "CC(C)Nc1ccc(NC(C)C)c2c1C(=O)c1ccccc1C2=O", "outcome": "inactive"}
{"compound": "CC(C)CC=C(C=O)c1ccccc1", "outcome": "inactive"}
{"compound": "C#CC(O)CCC", "note": "(centres undefined)", "outcome": "inactive"}
{"biological_target": "human Peroxisome Proliferator-activated Receptor delta (PPARd), PPARD (gene 5467) (UniProt Q03181)", "sequence (Q03181 whole entry, looked up, the tested form may be a part)": "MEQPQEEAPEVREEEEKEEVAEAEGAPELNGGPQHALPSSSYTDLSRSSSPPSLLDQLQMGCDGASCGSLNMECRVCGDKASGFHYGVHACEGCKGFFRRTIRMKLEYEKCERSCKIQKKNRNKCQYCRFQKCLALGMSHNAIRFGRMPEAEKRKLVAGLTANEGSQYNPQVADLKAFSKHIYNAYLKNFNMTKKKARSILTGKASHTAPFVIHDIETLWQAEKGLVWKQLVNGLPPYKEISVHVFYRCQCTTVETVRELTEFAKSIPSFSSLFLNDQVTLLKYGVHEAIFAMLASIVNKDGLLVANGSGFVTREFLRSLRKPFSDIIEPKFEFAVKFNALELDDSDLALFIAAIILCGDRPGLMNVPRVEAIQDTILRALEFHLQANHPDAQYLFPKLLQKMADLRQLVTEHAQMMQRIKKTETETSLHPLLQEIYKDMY", "experiment": "ATG_PPARd_TRANS: Attagene TRANS-FACTORIAL HepG2 Assay for human Peroxisome Proliferator-activated Receptor delta (PPARd) (AID 2283002)", "settings": "not given", "how_it_was_run": "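Fluorescence from capillary electrophoresis of labelled RT-PCR reporter fragments gives the signal; DMSO sets baseline. Cells: HepG2 transiently carrying GAL4-UAS reporter units plus chimeric nuclear receptor-Gal4 proteins, exposed to chemicals for 24 h.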"}
{"compound": "CCC(Cc1c(I)cc(I)c(N)c1I)C(=O)O", "note": "(centres undefined)", "outcome": "inactive"}
{"compound": "CCC(=O)OC(C)c1ccccc1", "note": "(centres undefined)", "outcome": "inactive"}
{"compound": "CCCCCC/C=C/CCCCCCCC(=O)O", "outcome": "inactive"}
{"compound": "Cc1ccc2c(c1)OCC(=O)CO2", "outcome": "inactive"}
{"compound": "CC(O)C#CC(C)O", "note": "(centres undefined)", "outcome": "inactive"}
{"compound": "O=C1c2ccccc2C(=O)c2c(Cl)cccc21", "outcome": "inactive"}
{"compound": "COCCC(=O)OC", "outcome": "inactive"}
{"compound": "CCOC(=O)CCC(C)=O", "outcome": "inactive"}
{"compound": "C[Si](C)O[Si](C)C", "outcome": "inactive"}
{"compound": "CO[Si](CCCOCC1CO1)(OC)OC", "note": "(centres undefined)", "outcome": "inactive"}
{"compound": "CCCCCCCCn1sc(Cl)c(Cl)c1=O", "outcome": "inactive"}
{"compound": "Nc1cccnc1N", "outcome": "inactive"}
{"compound": "CCCCOC(=O)C(C)O", "note": "(centres undefined)", "outcome": "inactive"}
{"compound": "C=C(C)CCCC", "outcome": "inactive"}
{"compound": "F[Si-2](F)(F)(F)(F)F", "outcome": "inactive"}
{"compound": "CC(=O)c1ccccc1N", "outcome": "inactive"}
{"compound": "CSc1ccc(O)cc1C", "outcome": "inactive"}
{"compound": "O=C(Cl)c1ccc(Cl)cc1Cl", "outcome": "inactive"}
{"compound": "CCCCCCCCCCCC(=O)Cl", "AC50": "125 µM (active)"}
{"compound": "CCCCCCCC/C=C\\CCCCCCCC(=O)OCC(O)CO", "note": "(centres undefined)", "outcome": "inactive"}
{"compound": "Cc1cc(=O)[nH]c(C(C)C)n1", "outcome": "inactive"}
{"compound": "CCCCCCCC/C=C\\CCCCCCCC(=O)N(C)CC(=O)O", "outcome": "inactive"}
{"compound": "CSc1ccc(Cl)cc1", "outcome": "inactive"}
{"compound": "CCc1cccc(C)c1N(C(=O)C(=O)O)C(C)COC", "note": "(centres undefined)", "outcome": "inactive"}
{"compound": "CC(C)Nc1ccc(NC(C)C)c2c1C(=O)c1ccccc1C2=O", "outcome": "inactive"}
{"compound": "CC(C)CC=C(C=O)c1ccccc1", "outcome": "inactive"}
